Compounds without any hit were thinned out: in the full panel of roughly 83,000, 20% have a hit.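 A percent growth of 40 corresponds to 60% growth inhibition; 0 means no net growth; -100 means all cells died. Active threshold: below 10.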 Values without a mark were called inactive. Activity calls are given as the source filed them.
Key:
Experiment in all cases: NCI-60 one-dose screen, 48 h (100 = growth as untreated, 0 = no growth, -100 = all killed)
Settings in all cases: 10 µM unless noted
[1] = tested on: NCI-H23 lung
[2] = tested on: NCI-H226 lung
[3] = tested on: NCI-H322M lung
[4] = tested on: HOP-62 NSCLC
[5] = tested on: NCI-H460 lung
[6] = tested on: HOP-92 NSCLC
[7] = tested on: A549/ATCC NSCLC
[8] = tested on: 786-0 renal
[9] = tested on: COLO 205 colon

Row | Compound | growth [1] | growth [2] | growth [3] | growth [4] | growth [5] | growth [6] | growth [7] | growth [8] | growth [9]
1 | Cc1cc2c(cc1C)[n+](Cc1ccc3ccccc3c1)cn2Cc1ccc2ccccc2c1 | -71.8% (active) | -25.5% (active) | -8.28% (active) | -73% (active) | -76.8% (active) | -80.8% (active) | -71.3% (active) | -88.9% (active) | -67.8% (active)
2 | O=C(O)C1C(c2ccccc2)c2ccccc2C(O)C1CO (configuration not stated) | 106% | 105% | 112% | 107% | 111% | 89.1% | 111% | 107% | 99.7%
3 | CCCCCCCC[Si](OCC)(OCC)OCC | 98.2% | 96.1% | 103% | 101% | 107% | 88.8% | 102% | 99.3% | 108%
4 | CNc1nc(NC2CCCC2)nc(Sc2ccc(OC)cc2)n1 | 39.4% [100 µM] | 46.4% [100 µM] | 68.5% [100 µM] | 53.4% [100 µM] | 10.2% [100 µM] | -42.7% [100 µM] (active) | 20.3% [100 µM] | 13% [100 µM] | 22.5% [100 µM]
5 | Cc1cc(C(=O)Nc2ccc3cc(CN4CCOCC4)ccc3n2)c(C)n1-c1ccccc1 | 12.7% | 21.9% | 94.2% | 36% | 59.3% | 51.7% | 28% | 56.7% | 40.5%
6 | CO[C@H]1/C=C/O[C@@]2(C)Oc3c(C)c(O)c4c(O)c(c(/C=N/N5C(C)CN(Cc6ccc(C#N)cc6)CC5C)c(O)c4c3C2=O)NC(=O)/C(C)=C\C=C\[C@H](C)[C@H](O)[C@@H](C)[C@@H](O)[C@@H](C)[C@H](OC(C)=O)[C@@H]1C (some centres not stated) | 11.5% | 49.5% | 28.7% | 43.8% | 3.3% (active) | 27.1% | 21.7% | 14.1% | 1.58% (active)
7 | O=C(COc1ccc(/C=C2\Cc3ccccc3C2=O)cc1)c1ccc(Cl)cc1 | 89.2% | 97.5% | 123% | 101% | 101% | 90.7% | 99.6% | 102% | 117%
8 | O=C1CSC(c2ccccc2Cl)N1c1nnc(Cn2nnc3ccccc32)o1 (configuration not stated) | 80.6% | 96.1% | 80.9% | 91.9% | 88% | 56.8% | 59.9% | 88.7% | 106%
9 | COc1cc(C2CC(C3C(=O)N(C)C(=O)N(C)C3=O)=NN2c2cc(Cl)cc(Cl)c2)cc(OC)c1OC (configuration not stated) | 93.5% | 85% | 104% | 89.7% | 94.5% | 88.5% | 78.2% | 99.6% | 99.7%
10 | COP(=O)(OC)C(c1ccc(O)cc1)(c1ccc(O)cc1)c1ccc(O)cc1 | 114% | 99.7% | 103% | 83.3% | 113% | 79.3% | 99.9% | 82.4% | 123%
11 | CCOC(=O)C1=CCC(n2cc(C)c(=O)[nH]c2=O)O1 (configuration not stated) | 102% | 89.5% | 101% | 104% | 114% | 65% | 96.7% | 105% | 90.1%
12 | CCOC(=O)C1C(=O)NC(C(=O)OCC)(C(=O)OCC)C1CC (configuration not stated) | 112% | 97.7% | 119% | 109% | 117% | 98% | 97.2% | 107% | 114%
13 | Cc1nn2c(/C=C3/C(=O)Nc4cc(Cl)ccc43)c(-c3ccccc3)nc2s1 | 34.9% | 95.2% | 31% | 20.4% | 13.6% | -27.8% (active) | -28.7% (active) | -74.8% (active) | 21.8%
14 | CCOc1cc(/C=C/C(=O)CC(=O)/C=C/c2ccc(OC(=O)CNc3nc4ccc(OC)cc4s3)c(OCC)c2)ccc1OC(=O)CNc1nc2ccc(OC)cc2s1 | 55.7% | 64.5% | 88.6% | 63.9% | 57.5% | 90.9% | 48.2% | 32.2% | 109%
15 | O=C(/C=C/c1cccc(Nc2ccnc3cc(Cl)ccc23)c1)c1ccc(Cl)cc1 | 45.9% | 49.5% | 67.3% | 50.2% | 66.7% | 45.8% | 79.4% | 58% | 80.1%
16 | COc1cnc2c(c1)C(=O)c1c-2n(CCCNC2=NCCS2)c(=O)c2cc(F)ccc12 | 6.62% (active) | 3.93% (active) | 46.6% | 11.2% | -43.8% (active) | 50.9% | 9.29% (active) | -90.5% (active) | 22.1%
17 | O=C(/C=C/c1c(-c2ccccc2)[nH]c2ccccc12)S(=O)(=O)c1ccccc1 | 73% | 69.1% | 93% | 69.3% | 43.8% | 47.8% | 25.7% | 74.4% | 80.6%
18 | CCc1nn2c(-c3ccc(Cl)cc3C)c(-c3cc(OC)c(OC)c(OC)c3)nc2s1 | 88.9% | 87% | 69.7% | 84.7% | 84.8% | 58.1% | 82.7% | 72.9% | 81.2%
19 | O=C(CC(C(=O)c1ccccc1)N1CCN(Cc2ccccc2)CC1)c1ccccc1 (configuration not stated) | 84% | 104% | 112% | 104% | 104% | 80.7% | 98% | 95.8% | 70.3%
20 | COP(=O)(OC)C(c1ccccc1)(c1ccccc1)c1ccccc1 | 104% | 83.8% | 95.4% | 93.8% | 108% | 62.8% | 74.5% | 93.3% | 103%
21 | C[C@@H]1[C@H]2[C@H](C=C3[C@@H]4CC[C@H]5Cc6nc7c(nc6C[C@]5(C)[C@H]4C[C@@H](O)[C@@]32C)C[C@@H]2CC[C@H]3C4=C[C@@H]5O[C@@]6(CC[C@](C)(CO)O6)[C@@H](C)[C@@]5(O)[C@@]4(C)[C@H](O)C[C@@H]3[C@@]2(C)C7)O[C@]12CCC(C)(C)O2 | 33.6% | 20.7% | 27.8% | -24.5% (active) | 0.313% (active) | -4.69% (active) | 12.8% | -25.3% (active) | -39.3% (active)
22 | Cc1cc(=O)oc2cc(OCCn3c(C)nn(-c4ccc(Cl)cc4)c3=O)ccc12 | 45.8% | 50.1% | 58.7% | 27.4% | 17.2% | 47.4% | 30.2% | 32.9% | 10.6%
23 | COc1ccc(NC(=O)c2ccccc2-c2ccccc2)c(C(N)=O)c1 | 53.7% | 70.2% | 58.7% | 45.3% | 17% | 57.3% | 46.5% | 28.5% | 9.95% (active)
24 | CN1CCN(CCCCCN=c2cc3c(=O)n(CCCCCN4CCN(C)CC4)c(=O)c4c(NCCCCCN5CCN(C)CC5)cc5c(O)n(CCCCCN6CCN(C)CC6)c(=O)c2c5c4-3)CC1 | 34.1% | 0.125% (active) | -23.2% (active) | 14.6% | 5.16% (active) | 2.86% (active) | 5.01% (active) | 92.9% | -15.4% (active)
25 | COc1cc(C2CC(C3C(=O)N(C)C(=O)N(C)C3=O)=NN2C=O)cc(OC)c1OC (configuration not stated) | 97.3% | 95.8% | 91.2% | 73.5% | 99.9% | 105% | 75.1% | 108% | 98.7%
26 | COc1cccc(-c2nc3cc(NC(=O)c4ccc(Cl)c(C#N)c4)ccc3o2)c1 | -18.8% (active) | 76.1% | -13.2% (active) | 70.2% | -21.4% (active) | 26.5% | -26.7% (active) | -92.1% (active) | 28.9%
27 | N/C(=N\C(N)=N\c1nc2ccccc2s1)c1ccnc(Cl)c1 | 43.4% | 48.8% | 70.1% | 44.4% | 17.3% | 73.9% | 47.4% | 41.1% | 18.1%
28 | CCN(CC)CCSc1ncnc2c1cnn2-c1ccc(S(N)(=O)=O)cc1 | 94.9% | 92.9% | 102% | 98.4% | 85.9% | 50.9% | 84.7% | 95.3% | 113%

Source: PubChem BioAssay (NCI)
